About 7,900 targets were measured; listed, in parts, are those with a hit and a random draw of the rest. About 0.6% of all pairs of compound and target were hits. A number with no mark means an inactive call.
What was measured:
Assay in all cases: log2 fold change, soluble protein after heating vs DMSO (PISA); higher = thermal stabilisation; K562 cells, 10 uM, 30 min; active = over 0.2 and 3.5 SD of the protein, either way, in both replicates (recomputed)
bafetinib = compound: Cc1ccc(NC(=O)c2ccc(CN3CC[C@H](N(C)C)C3)c(C(F)(F)F)c2)cc1Nc1nccc(-c2cncnc2)n1 [bafetinib]
How it was run: (§1)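 K562 cells at 2×10^6 cells/mL were exposed to 10 μM compound for 30 min, then aliquots were heated for 3 min across 48°C-58°C, pooled, and extracted in PBS containing 0.5% NP-40 at 4°C. The supernatant after 21,000xg for 90 min was taken as soluble protein and measured by TMTpro 16plex LC-MS/MS with channel sums equalised. Thermal stability is reported relative to control samples, with values from duplicates. Fold changes are given on a log2 scale.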

[1] = compound: Cc1cccc(CC(=O)N2CCc3c2ccc(-c2cn(C)c4ncnc(N)c24)c3F)n1
How it was run: as §1

nilotinib = compound: Cc1cn(-c2cc(NC(=O)c3ccc(C)c(Nc4nccc(-c5cccnc5)n4)c3)cc(C(F)(F)F)c2)cn1 [nilotinib]
How it was run: as §1

[2] = compound: Cc1nc(Nc2n[nH]c3c2CN(C(=O)N[C@H](CN(C)C)c2ccccc2)C3(C)C)c2sccc2n1
How it was run: as §1

dasatinib = compound: Cc1nc(Nc2ncc(C(=O)Nc3c(C)cccc3Cl)s2)cc(N2CCN(CCO)CC2)n1 [dasatinib]
How it was run: as §1

[3] = compound: Cc1ncc(-c2ccnc(Nc3ccc(S(C)(=O)=O)cc3)n2)n1C(C)C
How it was run: as §1

[4] = compound: Cn1cc(-c2ccc3c(c2)CCN3C(=O)Cc2cccc(C(F)(F)F)c2)c2c(N)ncnc21
How it was run: as §1

[5] = compound: Cn1cc(-c2ccc3nnc(C(F)(F)c4ccc5ncccc5c4)n3n2)cn1
How it was run: as §1

tipifarnib = compound: Cn1cncc1[C@@](N)(c1ccc(Cl)cc1)c1ccc2c(c1)c(-c1cccc(Cl)c1)cc(=O)n2C [tipifarnib]
How it was run: as §1

mubritinib = compound: FC(F)(F)c1ccc(/C=C/c2nc(COc3ccc(CCCCn4ccnn4)cc3)co2)cc1 [mubritinib]
How it was run: as §1

Sequence of UniProt Q92538 (Q92538 whole entry, looked up): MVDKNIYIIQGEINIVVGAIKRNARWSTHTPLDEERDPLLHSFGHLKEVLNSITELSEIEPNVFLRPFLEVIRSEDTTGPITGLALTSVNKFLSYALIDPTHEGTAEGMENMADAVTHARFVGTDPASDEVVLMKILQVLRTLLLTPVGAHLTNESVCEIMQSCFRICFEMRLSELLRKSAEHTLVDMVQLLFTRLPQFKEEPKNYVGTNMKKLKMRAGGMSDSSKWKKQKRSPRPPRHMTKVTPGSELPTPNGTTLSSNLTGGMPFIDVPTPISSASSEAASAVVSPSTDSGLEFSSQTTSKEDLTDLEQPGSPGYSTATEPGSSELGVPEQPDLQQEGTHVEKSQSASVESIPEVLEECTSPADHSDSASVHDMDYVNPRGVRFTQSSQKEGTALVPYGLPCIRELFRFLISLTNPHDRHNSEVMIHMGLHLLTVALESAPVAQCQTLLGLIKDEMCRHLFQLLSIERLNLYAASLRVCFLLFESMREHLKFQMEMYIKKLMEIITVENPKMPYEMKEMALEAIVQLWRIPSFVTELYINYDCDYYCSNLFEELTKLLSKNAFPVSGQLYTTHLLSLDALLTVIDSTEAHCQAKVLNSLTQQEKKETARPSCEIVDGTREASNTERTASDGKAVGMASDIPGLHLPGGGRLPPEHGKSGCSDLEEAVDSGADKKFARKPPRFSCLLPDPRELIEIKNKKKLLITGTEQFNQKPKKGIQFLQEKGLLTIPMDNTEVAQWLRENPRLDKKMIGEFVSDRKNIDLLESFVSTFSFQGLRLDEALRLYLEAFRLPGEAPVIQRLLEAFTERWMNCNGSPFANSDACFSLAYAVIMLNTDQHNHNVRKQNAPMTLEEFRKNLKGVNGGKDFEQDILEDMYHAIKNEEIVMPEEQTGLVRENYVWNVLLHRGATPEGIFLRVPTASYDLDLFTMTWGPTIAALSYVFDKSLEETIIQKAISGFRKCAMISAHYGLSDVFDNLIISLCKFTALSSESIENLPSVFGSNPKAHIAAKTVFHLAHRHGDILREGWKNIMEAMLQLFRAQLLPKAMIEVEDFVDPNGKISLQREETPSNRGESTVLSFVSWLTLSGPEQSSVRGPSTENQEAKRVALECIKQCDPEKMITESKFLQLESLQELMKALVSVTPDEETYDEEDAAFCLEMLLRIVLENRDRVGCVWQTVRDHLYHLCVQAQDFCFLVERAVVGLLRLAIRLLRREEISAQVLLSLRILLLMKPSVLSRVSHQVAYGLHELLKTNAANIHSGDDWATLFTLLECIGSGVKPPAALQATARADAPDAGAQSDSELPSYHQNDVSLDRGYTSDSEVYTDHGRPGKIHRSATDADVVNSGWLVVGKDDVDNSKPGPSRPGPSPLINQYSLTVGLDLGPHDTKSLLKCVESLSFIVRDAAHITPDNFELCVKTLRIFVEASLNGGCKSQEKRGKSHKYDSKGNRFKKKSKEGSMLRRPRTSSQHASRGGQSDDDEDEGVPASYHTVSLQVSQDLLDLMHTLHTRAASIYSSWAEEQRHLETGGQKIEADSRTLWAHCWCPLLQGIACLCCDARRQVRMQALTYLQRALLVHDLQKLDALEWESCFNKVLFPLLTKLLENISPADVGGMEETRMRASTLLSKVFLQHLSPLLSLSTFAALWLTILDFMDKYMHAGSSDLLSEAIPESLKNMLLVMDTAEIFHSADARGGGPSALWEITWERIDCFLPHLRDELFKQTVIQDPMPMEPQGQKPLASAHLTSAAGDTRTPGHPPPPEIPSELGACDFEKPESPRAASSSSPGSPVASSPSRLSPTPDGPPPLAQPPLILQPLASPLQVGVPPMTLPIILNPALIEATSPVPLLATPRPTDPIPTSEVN
Sequence of UniProt Q13547 (Q13547 whole entry, looked up): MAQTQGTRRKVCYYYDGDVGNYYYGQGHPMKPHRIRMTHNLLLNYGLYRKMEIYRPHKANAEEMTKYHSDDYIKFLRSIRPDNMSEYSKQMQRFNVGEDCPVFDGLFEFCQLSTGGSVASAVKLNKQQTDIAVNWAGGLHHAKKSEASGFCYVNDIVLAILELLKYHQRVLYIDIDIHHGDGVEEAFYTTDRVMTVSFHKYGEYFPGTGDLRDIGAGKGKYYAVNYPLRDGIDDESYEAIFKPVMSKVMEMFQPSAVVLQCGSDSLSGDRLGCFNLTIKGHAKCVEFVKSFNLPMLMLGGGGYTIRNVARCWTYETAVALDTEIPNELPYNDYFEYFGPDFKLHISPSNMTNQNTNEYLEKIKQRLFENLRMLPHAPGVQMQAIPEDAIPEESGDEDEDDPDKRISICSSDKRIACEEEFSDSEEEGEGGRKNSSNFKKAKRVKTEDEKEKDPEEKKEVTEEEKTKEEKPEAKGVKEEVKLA
Sequence of UniProt Q8N2G8 (Q8N2G8 whole entry, looked up): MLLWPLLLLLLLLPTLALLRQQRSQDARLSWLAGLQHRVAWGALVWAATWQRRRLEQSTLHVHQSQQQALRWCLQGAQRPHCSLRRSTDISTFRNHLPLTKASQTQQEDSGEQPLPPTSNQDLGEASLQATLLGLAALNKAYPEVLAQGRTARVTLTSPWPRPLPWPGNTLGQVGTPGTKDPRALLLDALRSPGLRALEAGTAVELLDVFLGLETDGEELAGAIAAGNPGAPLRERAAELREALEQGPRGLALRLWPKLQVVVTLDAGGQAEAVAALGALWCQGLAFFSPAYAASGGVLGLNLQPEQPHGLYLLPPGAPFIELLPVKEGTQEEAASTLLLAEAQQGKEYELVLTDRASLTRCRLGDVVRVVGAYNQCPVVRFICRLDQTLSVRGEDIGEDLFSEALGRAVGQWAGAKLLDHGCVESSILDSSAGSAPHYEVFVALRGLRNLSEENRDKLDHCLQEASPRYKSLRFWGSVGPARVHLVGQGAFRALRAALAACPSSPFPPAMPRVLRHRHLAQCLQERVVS
Sequence of UniProt P22087 (P22087 whole entry, looked up): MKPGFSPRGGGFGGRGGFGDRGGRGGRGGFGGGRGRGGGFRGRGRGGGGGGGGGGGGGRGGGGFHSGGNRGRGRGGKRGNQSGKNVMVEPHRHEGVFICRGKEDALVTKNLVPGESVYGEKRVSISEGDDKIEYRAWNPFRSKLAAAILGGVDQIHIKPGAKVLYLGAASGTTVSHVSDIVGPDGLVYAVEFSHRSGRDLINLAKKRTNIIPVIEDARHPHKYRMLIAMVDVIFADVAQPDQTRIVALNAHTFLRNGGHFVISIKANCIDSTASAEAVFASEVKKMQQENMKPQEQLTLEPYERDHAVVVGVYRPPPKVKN
Sequence of UniProt Q16774 (Q16774 whole entry, looked up): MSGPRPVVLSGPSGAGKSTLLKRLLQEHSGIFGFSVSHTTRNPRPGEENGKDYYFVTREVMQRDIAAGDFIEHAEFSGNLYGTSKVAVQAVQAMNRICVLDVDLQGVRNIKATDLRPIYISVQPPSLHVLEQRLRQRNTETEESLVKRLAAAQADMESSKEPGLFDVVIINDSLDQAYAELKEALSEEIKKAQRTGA
Sequence of UniProt Q8N4A0 (Q8N4A0 whole entry, looked up): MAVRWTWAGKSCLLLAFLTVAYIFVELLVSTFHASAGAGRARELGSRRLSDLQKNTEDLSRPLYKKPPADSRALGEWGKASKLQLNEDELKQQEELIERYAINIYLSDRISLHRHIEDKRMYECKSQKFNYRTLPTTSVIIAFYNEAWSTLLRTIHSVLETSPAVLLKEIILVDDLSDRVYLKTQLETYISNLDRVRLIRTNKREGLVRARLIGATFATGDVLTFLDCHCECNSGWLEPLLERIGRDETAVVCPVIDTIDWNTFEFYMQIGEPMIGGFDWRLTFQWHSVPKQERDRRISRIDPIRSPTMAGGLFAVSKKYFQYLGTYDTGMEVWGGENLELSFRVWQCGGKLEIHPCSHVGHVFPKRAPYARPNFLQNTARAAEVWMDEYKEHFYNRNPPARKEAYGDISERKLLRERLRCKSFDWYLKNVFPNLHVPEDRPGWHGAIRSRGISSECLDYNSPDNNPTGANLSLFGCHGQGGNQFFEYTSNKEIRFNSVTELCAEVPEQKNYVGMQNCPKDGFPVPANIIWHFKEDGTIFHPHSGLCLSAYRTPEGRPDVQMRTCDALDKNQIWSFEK
Sequence of UniProt Q969S8 (Q969S8 whole entry, looked up): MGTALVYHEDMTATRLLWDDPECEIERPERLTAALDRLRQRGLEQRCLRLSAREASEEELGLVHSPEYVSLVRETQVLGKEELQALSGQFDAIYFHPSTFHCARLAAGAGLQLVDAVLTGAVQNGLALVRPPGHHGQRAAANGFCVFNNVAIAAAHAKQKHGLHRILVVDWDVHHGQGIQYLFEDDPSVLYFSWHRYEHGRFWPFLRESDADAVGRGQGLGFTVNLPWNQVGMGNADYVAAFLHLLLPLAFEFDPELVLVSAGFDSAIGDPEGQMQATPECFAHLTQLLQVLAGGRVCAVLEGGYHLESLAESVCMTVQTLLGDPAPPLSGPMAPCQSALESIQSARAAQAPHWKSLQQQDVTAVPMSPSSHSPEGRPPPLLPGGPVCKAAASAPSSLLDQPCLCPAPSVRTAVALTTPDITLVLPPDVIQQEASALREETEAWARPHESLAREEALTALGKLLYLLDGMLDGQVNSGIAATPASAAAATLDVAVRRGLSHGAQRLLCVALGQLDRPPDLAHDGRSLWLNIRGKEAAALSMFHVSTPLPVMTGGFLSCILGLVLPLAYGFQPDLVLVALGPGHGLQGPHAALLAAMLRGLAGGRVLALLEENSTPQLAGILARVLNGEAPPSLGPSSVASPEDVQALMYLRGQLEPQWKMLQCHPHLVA
Sequence of UniProt P30711 (P30711 whole entry, looked up): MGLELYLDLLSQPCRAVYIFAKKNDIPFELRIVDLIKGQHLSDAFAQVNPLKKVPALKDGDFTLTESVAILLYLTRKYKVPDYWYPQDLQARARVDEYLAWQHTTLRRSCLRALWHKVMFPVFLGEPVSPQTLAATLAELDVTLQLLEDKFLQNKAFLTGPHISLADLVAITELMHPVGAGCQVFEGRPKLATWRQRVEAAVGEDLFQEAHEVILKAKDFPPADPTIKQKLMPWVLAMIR

Row | Target | log2 fold change (bafetinib) | log2 fold change [1] | log2 fold change (nilotinib) | log2 fold change [2] | log2 fold change (dasatinib) | log2 fold change [3] | log2 fold change [4] | log2 fold change [5] | log2 fold change (tipifarnib) | log2 fold change (mubritinib)
1 | FANCI (UniProt Q9NVI1) | -0.043 | 0.041 | -0.13 | 0.113 | -0.118 | -0.085 | 0.075 | 0.098 | -0.027 | 0.086
2 | GALNT4 (UniProt Q8N4A0) | -0.042 | -0.042 | -0.049 | 0.006 | -0.021 | 0.042 | 0.079 | -0.005 | 0.038 | 0.035
3 | HNRNPUL2 (UniProt Q1KMD3) | 0 | -0.083 | -0.001 | 0.033 | 0.098 | 0.097 | -0.147 | -0.035 | 0.03 | -0.137
4 | HEXA (UniProt P06865) | -0.491 (active) | -0.023 | -0.001 | 0.017 | 0.016 | -0.036 | -0.003 | 0.006 | 0.044 | 0.023
5 | HECTD1 (UniProt Q9ULT8) | 0.025 | 0.029 | -0.111 | -0.141 | -0.104 | -0.022 | -0.058 | -0.032 | -0.088 | -0.144
6 | GHDC (UniProt Q8N2G8) | -0.165 | 0.018 | 0.036 | -0.001 | 0.027 | -0.011 | 0.045 | 0.012 | 0.146 | 0.01
7 | FBXO9 (UniProt Q9UK97) | 0.067 | 0.234 | 0.087 | -0.354 | -0.056 | -0.113 | -0.236 | -0.093 | -0.088 | -0.265
8 | GSK3B isoform 2 (UniProt P49841) | -0.003 | 0.055 | -0.04 | 0.094 | -0.115 | 0.124 | 0.055 | -0.013 | -0.024 | -0.008
9 | GLB1 (UniProt P16278) | -0.418 (active) | -0.009 | 0.013 | 0.017 | 0.061 | 0.004 | -0.006 | 0.016 | 0.039 | -0.009
10 | GOLGB1 isoform 2 (UniProt Q14789) | -0.022 | -0.03 | -0.054 | 0.018 | 0.08 | -0.078 | -0.077 | 0 | 0.014 | 0.017
11 | GBF1 (UniProt Q92538) | 0.014 | 0.081 | -0.117 | -0.109 | -0.113 | -0.001 | -0.079 | -0.049 | -0.15 | 0.093
12 | GTF2H3 (UniProt Q13889) | -0.009 | 0.058 | 0.041 | 0 | 0.024 | -0.064 | -0.113 | -0.02 | -0.025 | 0.023
13 | GLUD2 (UniProt P49448) | 0.234 | 0.02 | 0.478 (active) | 0.21 | -0.021 | -0.031 | 0.265 (active) | -0.028 | 0.079 | 0.041
14 | FASTKD1 (UniProt Q53R41) | 0.098 | -0.021 | -0.183 | 0.54 (active) | -0.168 | -0.053 | 0.217 | -0.064 | – | –
15 | GUK1 isoform 2 (UniProt Q16774) | 0.134 | 0.053 | 0.226 | -0.056 | -0.109 | 0.054 | 0.058 | -0.007 | -0.15 | 0.397 (active)
16 | GSTP1 (UniProt P09211) | -0.061 | -0.021 | -0.018 | -0.017 | -0.014 | 0.007 | 0.032 | 0.038 | -0.007 | 0.038
17 | HDAC10 (UniProt Q969S8) | -0.255 | -0.073 | -0.118 | -0.075 | -0.027 | -0.08 | 0.071 | 0.001 | 0.046 | 0.116
18 | FAT1 (UniProt Q14517) | -0.061 | 0.044 | 0.013 | 0 | 0.046 | -0.064 | 0.009 | -0.052 | 0.077 | 0.057
19 | FBXO42 (UniProt Q6P3S6) | -0.014 | -0.006 | -0.006 | 0.028 | -0.036 | -0.026 | 0.137 | -0.007 | 0.006 | 0.059
20 | FECH isoform 2 (UniProt P22830) | 0.315 | -0.125 | 0.189 | -0.04 | 0.46 | 0.134 | 0.549 | 0.248 | 0.134 | 0.034
21 | HDAC1 (UniProt Q13547) | 0.306 | -0.046 | -0.023 | -0.021 | -0.091 | -0.055 | -0.002 | -0.009 | -0.078 | -0.025
22 | GALNT11 (UniProt Q8NCW6) | -0.055 | -0.089 | -0.047 | -0.068 | -0.022 | 0.076 | 0.069 | -0.031 | 0.102 | 0.088
23 | HPCAL1 (UniProt P37235) | -0.09 | 0.027 | -0.076 | 0.033 | -0.031 | -0.028 | -0.011 | 0.053 | -0.032 | 0.016
24 | HK2 (UniProt P52789) | -0.215 | 0.029 | -0.967 (active) | -0.194 | -0.106 | -0.03 | 0.022 | 0.01 | -0.01 | 0.046
25 | GCSH (UniProt P23434) | -0.13 | 0.095 | -0.022 | 0.01 | 0.015 | -0.026 | 0.016 | 0.016 | -0.017 | -0.05
26 | GSTM4 (UniProt Q03013) | 0.021 | 0.002 | 0.001 | 0.088 | 0 | -0.018 | 0.026 | -0.141 | -0.023 | -0.08
27 | FKBP7 (UniProt Q9Y680) | 0 | -0.04 | 0.055 | -0.058 | 0.064 | 0 | 0.071 | 0.012 | 0.027 | 0.031
28 | GSTT1 (UniProt P30711) | -0.019 | -0.144 | 0.056 | -0.019 | 0.143 | -0.033 | 0.014 | 0.043 | -0.065 | 0.012
29 | FBL (UniProt P22087) | 0.29 | -0.039 | 0.094 | -0.017 | 0.454 | -0.01 | -0.337 | -0.097 | 0.301 | -0.241
30 | GCC2 (UniProt Q8IWJ2) | 0.033 | -0.045 | -0.14 | -0.071 | -0.011 | 0.119 | -0.032 | 0.02 | 0.051 | -0.088

Source: the supplement of paper PMC10849652
